Marburg entry inh: Marburg virus entry inhibition; Marburg virus pseudotyped entry inhibition, cell reporter; Potency, µM (doses to about 37.8 µM), for the others: top-dose activity change, negative = inhibition, most hits filed as inhibitors; hit rate 1.8% among 300,000; AID 540276; calls by dose curve; tested in HEK293 cells; note: potency is the fitted concentration of half-maximal effect; % is set by controls: 0 for no effect and ±100 for the full control effect
FMDV antiviral: antivirals against foot and mouth disease virus; FMDV antiviral cell-based qHTS; AID 1159524; hit rate 1.2% among 410,000; Potency, µM (titrated, usually from 57.9 µM), for the others: at the top dose activity change, negative = inhibition, actives largely listed as inhibitors; calls by dose curve; tested in HEK293T cells; note: read-out not given here; potency is the fitted concentration of half-maximal effect; % is set by controls: 0 for no effect and ±100 for the full control effect; nearly all actives have a fitted effect of over 45% in size
SARS PLpro yeast: blocks SARS-CoV papain-like protease in a yeast assay; hit rate 0.19% among 330,000; S. cerevisiae expressing SARS-CoV PLpro, growth rescue; Potency, µM (top dose mostly 32.9 µM), for inactives: at the highest dose activity, positive = growth rescue, most hits filed as activators; calls by dose curve; note: potency is the fitted concentration of half-maximal effect; 0% is about no effect; nearly all actives have a fitted effect of over 55% in size
HCMV antiviral: inhibitors of human cytomegalovirus; HFF cells, HCMV-luciferase reporter, 72 h; hits give low values; activity change, negative = inhibition, % at 57.5 µM; hit rate 4.5% among 410,000; in the data active = activity change below about -60%; inconclusive = no clear call, values can overlap the other calls; inactive = above about -39%; note: % is set by controls: 0 for no effect and ±100 for the full control effect
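After 16 h attachment at 37C, HFF cells received test compound and HCMV-luciferase (1 PFU/cell); reporter luminescence read 72 h later, data normalized against buffer-only and known inhibitor Salinomycin.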
HCV inh: blocks hepatitis C virus | Huh7.5.1 HCVcc-Cre infection, luciferase reporter, 44 h | Potency, µM (doses to about 41.8 µM), without a hit: top-dose activity change, negative = inhibition, actives largely listed as inhibitors | hit rate 3.4% among 340,000 | AID 651820; active = well fitted inhibition curve with a large enough effect; inconclusive = small, poorly fitted or top-dose-only effect, or another doubt; inactive = no such curve, though single readings can be large or run the other way; note: potency is the fitted concentration of half-maximal effect; % is set by controls: 0 for no effect and ±100 for the full control effect
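Infectious HCVcc-Cre (~0.5 moi) was added to cells just after compound, with cells seeded 4 h earlier at 1,000 per well. Luciferase activity after 44 h culture reported infection; substrate was incubated 15 min at room temperature before reading.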
Lassa entry inh: inhibitors of Lassa virus binding or cell entry; Lassa virus pseudotype entry inhibition, cell reporter; hit rate 1.2% among 300,000; Potency, µM (top dose mostly 37.9 µM), for the others: at the highest dose activity change, negative = inhibition, usual class: inhibitors; calls by dose curve; tested in HEK293 cells; note: potency is the fitted concentration of half-maximal effect; % is set by controls: 0 for no effect and ±100 for the full control effect; nearly all actives have a fitted effect of over 50% in size
* = called active by the depositor; ? = inconclusive; nt = no result shown; [ ] = another dose, or the depositor's remark. Sampled rows, rich in hits. Any-hit rate of the full collection: about 8%.

SMILES	Marburg entry inh	FMDV antiviral	SARS PLpro yeast	HCMV antiviral	HCV inh	Lassa entry inh
O=C(Nc1ccc(OCC(F)(F)C(F)F)c(C(F)(F)F)c1)c1ccc(Cl)cc1	16µM*	?	nt	-95*	7.9µM*	?
O=C(CSc1nc(-c2ccccc2)cc(C(F)(F)F)n1)c1cccc([N+](=O)[O-])c1	-1%	?	-2%	-27	?	8%
CCCCCCCCCCCCCCCC[n+]1ccc(/C=N/O)cc1	4.5µM*	?	-58%	-97*	?	6.5µM*
O=C(N/N=C/c1c[nH]c2ccccc12)c1cc(-c2ccc(-c3ccccc3)cc2)n[nH]1	?	?	-2%	-74*	-26%	-16%
c1cncc(-c2nc(NCCCN3CCOCC3)c3c4c(sc3n2)CCC4)c1	10µM*	-2%	-2%	0	?	?
CC(C)Cc1nc(SCc2cccnc2)c2c(=O)n(C)c(=O)n(C)c2n1	?	?	0%	?	10µM*	?
CSc1cccc(NC(=O)N2CCN(S(=O)(=O)c3ccc4c(ccn4C)c3)CC2)c1	nt	-6%	nt	-12	nt	-2%[46.1 µM]
S=C(NCC1CCCO1)N1CCN(c2nc(-c3ccc(Cl)cc3)cs2)CC1 (stereo not given)	?	16µM*	-3%	-63*	?	?
CCCCNc1ncnc2c1cnn2Cc1ccc(Cl)cc1	nt	-5%	0%	-21	?	nt
CCOC(=O)c1cccc(NC(=O)CC(c2cc(OC)c(OC)c(OC)c2)N2Cc3ccccc3C2=O)c1 (stereo not given)	nt	37%	nt	7	nt	-3%[46.1 µM]
C[N+](C)(C)CCOC(=O)CBr	6%	-5%	nt	-35	?	-12%
COc1cc2c(C(=O)N(C)c3cc(Cl)ccc3OC)cn(CC(C)C)c(=O)c2cc1OC	?	0%	nt	-61*	nt	-27%[46.1 µM]
Cc1cc(=O)oc2c3c(cc(OCC(=O)NCc4ccccc4)c12)OC(C)(C)CC3	nt	-28%	-3%	57	5.6µM*	nt
O=[N+]([O-])c1ccc2nc(-c3ccccc3)oc2c1	nt	100%	-6%	38	0%	nt
CC(c1ccco1)N(C(=O)c1cc(Cl)cc(Cl)c1)c1ccccn1 (stereo not given)	?	15%	-2%	-62*	-25%	-29%
O=C(Nc1ccc(N2CCOCC2)c(Cl)c1)c1ccc([N+](=O)[O-])o1	nt	0%	-5%	-102*	11µM*	nt
CCCCCCn1ccc(=N)cc1	13µM*	0%	6%	-80*	0.79µM*	?
Cc1cc(C)c(C(N)=O)c(SCC(=O)c2cc(C)n(-c3cc(C)on3)c2C)n1	nt	?	1%	?	2.2µM*	nt
Cc1cc(N2CCN(C)CC2)nc2ccc(NC(=S)NCCCN3CCc4ccccc4C3)cc12	4µM*	-12%	-2%	-3	11µM*	?
COc1ccccc1NC(=O)CSC1=Nc2ccccc2C2=NC(CCC(=O)NCc3ccco3)C(=O)N12 (stereo not given)	nt	-13%	nt	-15	nt	?
COc1cc2c(cc1OC)CN1CCc3cc(OC)c(OC)cc3C1C2 (stereo not given)	nt	nt	nt	14	nt	nt
O=C(NCC1Cc2cccc(-c3ncccn3)c2O1)C1CCCO1 (stereo not given)	nt	-2%	nt	nt	nt	nt
CC(C)(C)C1=CC(=O)C(=O)C(C(C)(C)C)=C1	-20%	28µM*	-67%	nt	?	?
COCCCNC(=O)CCCCn1c(=O)c2ccccc2n(CC(=O)Nc2ccc(C)cc2C)c1=O	?	-1%	nt	-5	nt	-12%[46.1 µM]
CCN(c1ccccc1)S(=O)(=O)c1ccc(NC(=O)c2cc(=O)c3ccc(C)c(C)c3o2)cc1	19%[46.1 µM]	-17%	nt	18	nt	15%[46.1 µM]
SMILES	Marburg entry inh	FMDV antiviral	SARS PLpro yeast	HCMV antiviral	HCV inh	Lassa entry inh
COc1cc2oc3ccc(C#Cc4ccc(N)cc4)cc3c(=O)c2cc1OC	nt	7%	nt	65	13µM*	nt
COc1ccc(N(CC(=O)Nc2ccc3c(c2)OCO3)S(=O)(=O)c2ccccc2)c(OC)c1	0%	39%	4%	-68*	?	-15%
COc1ccc(OC)c(NC(=O)NCc2ccc(F)cc2)c1	?	7%	-10%	-20	?	0%
COc1ccc(CNC(=O)C2CCN(c3nnc(C)c4c(C)n(-c5ccc(C)cc5)nc34)CC2)cc1	nt	-22%	nt	-107*	nt	-3%[46.1 µM]
O=C(NCc1ccccc1Cl)c1ccc(CSCc2ccccc2Cl)o1	nt	6%	nt	0	nt	-24%[46.1 µM]
Cc1ccc(N2C(=O)c3[nH]nc(-c4ccc(Cl)cc4)c3C2c2ccc(F)cc2)cc1 (stereo not given)	?	?	nt	-105*	nt	?
Cc1ccccc1C(=O)N1CCc2cc(-c3nc(NC(=O)Cc4ccc5c(c4)OCO5)sc3C)ccc21	3%	?	-17%	nt	3.2µM*	?
Cc1ccc(C)c(CN2C(=O)c3ccccc3S(=O)c3ccc(C(=O)NCCCN4CCCC4)cc32)c1 (stereo not given)	nt	-5%	3%	?	7.1µM*	nt
O=C(Cn1c(=O)nc(-c2ccccc2)c2ccccc21)NCc1ccccc1Cl	nt	0%	nt	92	nt	?
Cc1noc2ncnc(Sc3ccccc3Cl)c12	-21%[46.1 µM]	40µM*	5%	-79*	?	?
CCN1C(=O)C2(c3ccccc31)c1c(oc3ccc(F)cc3c1=O)C(=O)N2CCCOC (stereo not given)	14%[46.1 µM]	-4%	nt	40	nt	0%[46.1 µM]
O=C(CNC1CCCCCC1)Nc1ccccc1N1CCCCC1	?	-14%	2%	-29	?	?
N/C(=N\NC(=O)c1sccc1OCc1ccc(Cl)cc1Cl)c1ccccn1	8.9µM*	-17%	-1%	?	?	?
Cc1ccc(Cc2nc3ccccc3nc2SCC(=O)N2CCCCC2C)cc1 (stereo not given)	nt	?	nt	-21	nt	?
CC12CN3CC(C)(CN(C1)C3c1cc(Br)ccc1O)C2=O (stereo not given)	-27%	-21%	3%	79	3%	10%
Cc1cc(C)n([C@@H]2CCCC[C@H]2OC(=O)c2ccccc2)n1	-7%[46.1 µM]	nt	nt	nt	nt	nt
COc1ccc(C(=O)Nc2ccccc2N2CCN(C(=O)c3ccccc3)CC2)cc1Br	?	-16%	-9%	-7	10µM*	?
Cc1ccc(S(=O)(=O)N(CC(=O)Nc2ccccc2-c2ccccc2)c2ccc(C)cc2C)cc1	?	-19%	-4%	?	?	?
CC(=O)c1ccc(N2CCN(C(=O)CCCn3c(=O)[nH]c4ccc(Br)cc4c3=O)CC2)cc1	nt	?	0%	?	?	nt
CN1C(=O)Cc2cc(S(=O)(=O)NCc3ccc(Cl)cc3)ccc21	nt	10%	nt	26	nt	7%[46.1 µM]
CCn1nc([N+](=O)[O-])c(C(C#N)c2nc3cc(C(F)(F)F)ccc3s2)c(Cl)c1=O (stereo not given)	-19%	2µM*	-38%	?	11µM*	10%
Cc1cccc(C(=O)N2CCN(c3ccccn3)CC2)c1	-16%	-12%	?	-8	23%	24%

Screening data as filed in PubChem.
